In PubChem BioAssay (NCI):
This is part of a sample that, as a whole, favours compounds with a hit. Of some 79,000 tested, about 15% had one in any assay. Rule as the data show it: active = growth inhibition above about 70%; inactive = the rest.

Assays:
[1] = NCI Yeast Anticancer Drug Screen. Data for the rad50 strain (AID 155);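 also: 0% = growth of vehicle-only cultures of the same strain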; conditions: S. cerevisiae rad50 strain growth inhibition, active compounds read high; at 50.0 µM unless noted
In short: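 DNA repair mutant yeast, compound exposure, growth read-out; inhibition is taken relative to vehicle.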

[2] = NCI Yeast Anticancer Drug Screen. Data for the mec2-1 strain (AID 157); conditions: S. cerevisiae mec2-1 strain, active compounds read high; at 50.0 µM unless noted
In short: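 Using mec2-1 yeast: add compound, measure growth, express inhibition versus vehicle-treated cultures.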

[3] = NCI Yeast Anticancer Drug Screen. Data for the sgs1 mgt1 strain (AID 161);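 also: 0% = growth of cultures given vehicle only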; conditions: S. cerevisiae sgs1 mgt1 strain, active compounds read high; at 50.0 µM unless noted
In short: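 This yeast growth screen uses a strain with defined DNA-repair lesions; compound-treated growth is compared with vehicle-treated growth.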

[4] = NCI Yeast Anticancer Drug Screen. Data for the cln2 rad14 strain (AID 165);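 also: 0% = growth equal to vehicle treated cultures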; conditions: S. cerevisiae cln2 rad14 strain, active compounds read high; at 50.0 µM unless noted
In short: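 Yeast strain cln2 rad14, bearing defects in cell cycle control and DNA repair, serves as the test system; values reflect growth inhibition compared with vehicle.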

[5] = NCI Yeast Anticancer Drug Screen. Data for the bub3 strain (AID 167); conditions: S. cerevisiae bub3 mutant strain, active compounds read high; at 50.0 µM unless noted
In short: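 In this screen, a yeast mutant lacking normal mitotic checkpoint function is challenged with compound. Relative growth versus vehicle gives the inhibition value.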

[6] = NCI Yeast Anticancer Drug Screen. Data for the mlh1 rad18 strain (AID 175); conditions: S. cerevisiae mlh1 rad18 strain growth inhibition, active compounds read high; at 50.0 µM unless noted
In short: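 Steps: expose repair-defective yeast to compound; measure growth; express inhibition against vehicle-treated controls.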

Measured: growth inhibition

S=c1nc2ccccn2c(=S)n1-c1ccccn1
inactive: [1] 33.6% | [2] 23.9% | [3] 27.4% | [4] 0.5% | [5] 24.5% | [6] 57.9%

CN(C)CCNC(=O)Nc1cccc2ccccc12
inactive: [1] 16% | [2] 8.35% | [3] -0.8% | [4] 16.6% | [5] -6.5% | [6] 2.25%

Fc1ccccc1C1SCc2nc3cc4ccccc4cc3n21 (stereo not given)
inactive: [1] -33.6% | [2] -17.8% | [3] 0.95% | [4] -1.45% | [5] -0.95% | [6] 40%

CC12CCC([C@H](C(O)C3CCCCC3)C1=O)C2(C)C (stereo not given in full)
inactive: [1] -2.7% | [2] -16.6% | [3] -12.8% | [4] 16.6% | [5] -5.7% | [6] -5.1%

C=CCCCC1CCCNC1=S (stereo not given)
inactive: [1] 8.3% | [2] 6.1% | [3] 20.4% | [4] 12.6% | [5] 28.9% | [6] 20.9%
